# Assay results taken from PubChem BioAssay (Tox21).
# Results filed as inconclusive are left out. Where a call stands in place of a potency, no number is given. The source made the active and inactive calls. Unless noted, calls follow the shape of the full dose curve.
# What was measured:
# [1] = Nuclear factor erythroid 2-related factor 2/antioxidant responsive element (Nrf2/ARE) small molecule agonists: qHTS cell viability counter screen in human keratinocytes (AID 1919968; active = well fitted curve in the direction sought with a large enough effect in the repeat runs; an effect the other way counts as inactive or inconclusive; also: nearly all actives have a fitted effect of over 55% in size)
# Summary of the method: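 KeratinoSens cells (HaCaT keratinocytes stably carrying an ARE-luciferase reporter) were seeded at 1,500 cells/well and rested 5 h at 37 C/5% CO2. They were then exposed to compounds in DMSO for 23 h. Viability was read by CellTiter-Fluor fluorescence after 1 h.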
# [2] = target: Gonadotropin-releasing hormone receptor (Homo sapiens) (UniProt P30968); test: Human gonadotropin-releasing hormone receptor (GnRHR) small molecule agonists, calcium flux assay in GnRHR-HEK293 cells (AID 1920063); also: nearly all actives have a fitted effect of over 35% in size
# Sequence of Gonadotropin-releasing hormone receptor (Homo sapiens) (P30968 whole entry, looked up): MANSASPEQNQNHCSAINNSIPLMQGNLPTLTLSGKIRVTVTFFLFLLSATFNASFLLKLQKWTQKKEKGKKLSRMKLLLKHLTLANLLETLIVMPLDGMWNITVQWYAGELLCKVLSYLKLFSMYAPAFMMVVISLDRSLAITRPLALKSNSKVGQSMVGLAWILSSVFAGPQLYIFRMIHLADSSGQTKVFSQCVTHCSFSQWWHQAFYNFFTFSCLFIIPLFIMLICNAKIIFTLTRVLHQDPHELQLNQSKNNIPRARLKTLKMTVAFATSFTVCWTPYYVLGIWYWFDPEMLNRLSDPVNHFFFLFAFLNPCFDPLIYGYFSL
# Summary of the method: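 HEK293 cells stably expressing human GnRHR were plated 18 h at 37 °C, loaded with calcium dye 1 h at 37 °C, then given compound in agonist mode; fluorescence (Ex/Em 480/540) read kinetically for 3 min at 1 s intervals.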
# [3] = G protein-coupled receptor (GPCR) small molecule agonists, calcium flux assay: HEK293 wild type cell line counter screen (AID 1920065)
# Summary of the method: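 Cells were plated and cultured 18 h at 37 C/5% CO2, then loaded with calcium dye for 1 h at 37 C. Compounds in DMSO were pin-transferred in agonist mode, and fluorescence (Ex/Em 480/540) was read kinetically for 3 min at 1 s intervals.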
# [4] = p53 small molecule agonists, cell-based qHTS assay with rat liver microsomes (AID 1963578)
# Summary of the method: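 Metabolic activation is supplied by rat liver microsomes with NADPH (each 0.5 mg/mL final). p53RE-bla cells incubate with compound 16 h at 37 C; reporter activity is measured by LiveBLAzer fluorescence.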
# [5] = p53 small molecule agonists, cell-based qHTS assay with human liver microsomes: qHTS cell viability counter screen (AID 1963579); also: nearly all actives have a fitted effect of over 45% in size
# Summary of the method: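 After the 460/530 nm beta-lactamase read, CellTiter-Glo was added to the same wells and luminescence measured after 30 min at room temperature, giving viability of p53RE-bla cells treated 16 h with compounds plus microsomes and NADPH.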
# [6] = p53 small molecule agonists, cell-based qHTS assay with rat liver microsomes: qHTS cell viability counter screen (AID 1963580); also: nearly all actives have a fitted effect of over 45% in size
# Summary of the method: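 In HCT-116 cells carrying a p53 response element-bla reporter, compounds were metabolically activated in situ by rat liver microsomes with NADPH over 16 h. Cell ATP content then served as the cytotoxicity measure.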
# [7] = p53 small molecule agonists, cell-based qHTS assay: qHTS cell viability counter screen (AID 1963581); also: nearly all actives have a fitted effect of over 45% in size
# Summary of the method: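 p53RE-bla HCT-116 cells were exposed to compounds for 16 h at 37 C; after the beta-lactamase FRET read in the same wells, CellTiter-Glo was added and luminescence (intracellular ATP) read after 30 min at room temperature.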
# [8] = target: 5-hydroxytryptamine receptor 2A (Homo sapiens) (UniProt P28223); test: 5-hydroxytryptamine receptor 2A (HTR2A) small molecule antagonists, cell-based qHTS assay (AID 1963586); also: nearly all actives have a fitted effect of over 45% in size; also: potency is read from the fitted curve at half-maximal effect
# Sequence of 5-hydroxytryptamine receptor 2A (Homo sapiens) (P28223 whole entry, looked up): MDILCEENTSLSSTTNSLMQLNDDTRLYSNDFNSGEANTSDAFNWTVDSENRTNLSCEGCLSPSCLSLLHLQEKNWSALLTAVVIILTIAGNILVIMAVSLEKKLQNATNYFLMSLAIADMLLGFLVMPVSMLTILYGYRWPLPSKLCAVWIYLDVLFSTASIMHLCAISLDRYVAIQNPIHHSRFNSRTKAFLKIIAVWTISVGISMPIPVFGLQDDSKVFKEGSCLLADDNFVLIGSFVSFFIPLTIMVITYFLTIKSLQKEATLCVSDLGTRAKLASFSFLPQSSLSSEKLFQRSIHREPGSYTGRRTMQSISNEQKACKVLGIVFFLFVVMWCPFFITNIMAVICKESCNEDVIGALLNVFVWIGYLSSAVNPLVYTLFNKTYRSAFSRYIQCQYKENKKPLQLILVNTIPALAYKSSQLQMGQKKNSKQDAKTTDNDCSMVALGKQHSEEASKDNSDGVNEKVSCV
# Summary of the method: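 Antagonist-mode intracellular calcium assay: DOI (4 nM) added after 5 min compound pre-incubation at room temperature to dye-loaded HTR2A-CHO cells. Fluorescence followed for 3 min, sampled every second.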
# [9] = target: 5-hydroxytryptamine receptor 2A (Homo sapiens) (UniProt P28223); test: 5-hydroxytryptamine receptor 2A (HTR2A) small molecule agonists, cell-based qHTS assay (AID 1963587); also: nearly all actives have a fitted effect of over 30% in size
# Summary of the method: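 HTR2A-CHO cells, plated 18 h at 37 C/5% CO2, dye-loaded 1 h at 37 C; compounds in DMSO added by pin tool (agonist mode). Intracellular calcium flux read as kinetic fluorescence on FDSS over 2 min at 1 s intervals.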
# [10] = target: Muscarinic acetylcholine receptor M1 (Homo sapiens) (UniProt P11229); test: Cholinergic receptor muscarinic 1 (CHRM1) small molecule antagonists, cell-based qHTS assay (AID 1963588); also: nearly all actives have a fitted effect of over 40% in size
# Sequence of Muscarinic acetylcholine receptor M1 (Homo sapiens) (P11229 whole entry, looked up): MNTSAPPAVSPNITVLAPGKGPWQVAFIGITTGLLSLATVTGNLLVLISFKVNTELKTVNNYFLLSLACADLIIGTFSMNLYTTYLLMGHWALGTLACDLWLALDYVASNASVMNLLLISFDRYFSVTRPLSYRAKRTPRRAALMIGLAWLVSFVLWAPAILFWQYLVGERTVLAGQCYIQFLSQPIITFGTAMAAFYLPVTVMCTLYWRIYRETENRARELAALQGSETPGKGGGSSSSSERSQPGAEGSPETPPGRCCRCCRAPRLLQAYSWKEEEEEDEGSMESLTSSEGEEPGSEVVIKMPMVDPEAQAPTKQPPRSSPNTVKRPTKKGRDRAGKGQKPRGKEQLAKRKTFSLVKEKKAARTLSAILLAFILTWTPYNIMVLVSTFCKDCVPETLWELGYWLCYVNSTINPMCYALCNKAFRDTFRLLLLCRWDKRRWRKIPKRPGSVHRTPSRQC
# Summary of the method: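 CHRM1-CHO calcium-flux assay, antagonist mode. Cells were seeded 18 h, dye-loaded 1 h at 37 C and given compound for 5 min at RT, then acetylcholine was added at 50nM. FDSS fluorescence was read 3 min; 15 concentrations, three runs.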
# [11] = target: Muscarinic acetylcholine receptor M1 (Homo sapiens) (UniProt P11229); test: Cholinergic receptor muscarinic 1 (CHRM1) small molecule agonists, cell-based qHTS assay (AID 1963589); also: nearly all actives have a fitted effect of over 35% in size
# Summary of the method: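 CHO cells stably expressing human CHRM1, seeded 18 h at 37 C/5% CO2, dye-loaded 1 h at 37 C, then given compound in agonist mode; intracellular calcium fluorescence read kinetically at 1 s intervals. Fifteen concentrations, three independent runs.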
# [12] = target: Beta-2 adrenergic receptor (Homo sapiens) (UniProt P07550); test: Adrenergic beta2 receptor (ADRB2) small molecule antagonists, cell-based qHTS assay (AID 1963592); also: series mostly up to about 92 µM; nearly all actives have a fitted effect of over 50% in size
# Sequence of Beta-2 adrenergic receptor (Homo sapiens) (P07550 whole entry, looked up): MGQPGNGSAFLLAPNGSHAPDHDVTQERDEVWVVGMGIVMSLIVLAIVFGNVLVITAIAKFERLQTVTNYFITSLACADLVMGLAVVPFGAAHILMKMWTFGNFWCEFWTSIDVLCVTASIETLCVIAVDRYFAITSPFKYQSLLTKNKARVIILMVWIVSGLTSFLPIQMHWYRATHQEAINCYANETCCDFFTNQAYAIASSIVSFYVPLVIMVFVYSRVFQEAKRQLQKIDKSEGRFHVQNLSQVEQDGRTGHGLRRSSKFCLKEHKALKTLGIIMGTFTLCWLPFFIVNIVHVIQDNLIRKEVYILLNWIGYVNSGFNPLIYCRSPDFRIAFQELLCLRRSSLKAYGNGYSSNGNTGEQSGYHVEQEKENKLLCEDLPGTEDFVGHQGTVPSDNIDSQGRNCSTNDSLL
# Summary of the method: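 Cells (CHO, stable ADRB2 overexpression) incubated 18-20hr at 37C; compounds added from DMSO; agonist mix (1nM isoproterenol, 100uM IBMX, 25uM Ro-20-1724) added; 0.5hr RT; d2-cAMP and anti-cAMP-cryptate added; 1hr RT; 665/615 nm read.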
# [13] = target: D(2) dopamine receptor (Homo sapiens) (UniProt P14416); test: Dopamine D2 receptor (DRD2) small molecule antagonists, cell-based qHTS assay (AID 1963595; active = well fitted inhibition curve with a large enough effect in the signal ratio in the repeat runs, with a control signal flat; the % refers to the signal ratio)
# Sequence of D(2) dopamine receptor (Homo sapiens) (P14416 whole entry, looked up): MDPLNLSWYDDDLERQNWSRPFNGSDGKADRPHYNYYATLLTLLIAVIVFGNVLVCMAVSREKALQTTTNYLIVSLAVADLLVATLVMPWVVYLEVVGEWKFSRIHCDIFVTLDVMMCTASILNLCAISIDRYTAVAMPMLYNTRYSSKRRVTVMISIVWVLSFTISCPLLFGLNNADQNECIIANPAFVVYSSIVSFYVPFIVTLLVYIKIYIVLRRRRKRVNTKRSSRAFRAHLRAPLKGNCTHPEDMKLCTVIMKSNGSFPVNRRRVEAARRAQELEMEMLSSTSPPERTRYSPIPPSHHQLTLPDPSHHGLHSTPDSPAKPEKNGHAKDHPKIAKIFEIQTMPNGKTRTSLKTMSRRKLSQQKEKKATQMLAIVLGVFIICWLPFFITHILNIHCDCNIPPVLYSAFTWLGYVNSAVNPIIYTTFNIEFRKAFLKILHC
# Summary of the method: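 HEK293 cells stably expressing DRD2, preincubated with 0.1 mM Ro20-1724 and compounds 10 min, were stimulated with 200 nM NKH477 plus 12 nM quinpirole for 30 min at room temperature; cAMP measured by HTRF (665/620 nm).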
# [14] = p53 small molecule agonists, cell-based qHTS assay (AID 1963582; active = well fitted activation curve with a large enough effect in the signal ratio in the repeat runs, not every such curve was filed as active; the % refers to the signal ratio)
# Summary of the method: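 p53RE-bla beta-lactamase reporter cells rested 5 h at 37 C/5% CO2, then received compounds in DMSO by pin transfer and were incubated 16 h at 37 C. LiveBLAzer B/G FRET substrate was loaded for 2 h at room temperature before fluorescence reading.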
# [15] = cAMP Responsive Elements (CRE) small molecule agonists, cell-based qHTS assay (AID 1963590)
# Summary of the method: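 CRE-bla HEK 293T cells in DMEM with 10% dialyzed FBS, NEAA, pyruvate and 25 mM HEPES were plated 18 h at 37 C/5% CO2, then exposed to compounds in DMSO for 3 h before LiveBLAzer B/G FRET substrate addition.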
# [16] = p53 small molecule agonists, cell-based qHTS assay with human liver microsomes (AID 1963577);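 also: p53 response element beta-lactamase reporter cells with liver microsomes plus NADPH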
# Summary of the method: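 Steps: plate p53RE-bla cells, incubate 5 h at 37 C; add compound in DMSO; add microsomes (0.5 mg/mL final) and NADPH (0.5 mg/mL final); incubate 16 h at 37 C; add LiveBLAzer, 2 h RT; read fluorescence.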
# [17] = target: Beta-2 adrenergic receptor (Homo sapiens) (UniProt P07550); test: Adrenergic beta2 receptor (ADRB2) small molecule agonists, cell-based qHTS assay (AID 1963593);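 also: CHO cells stably overexpressing human ADRB2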
# Summary of the method: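 CHO cells stably over-expressing ADRB2 were plated overnight at 37C, then dosed with compounds plus a stimulation mix containing 100uM IBMX and 25uM Ro-20-1724 for 0.5hr at room temperature. cAMP was measured by HTRF competition, 1hr.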
# [18] = target: D(2) dopamine receptor (Homo sapiens) (UniProt P14416); test: Dopamine D2 receptor (DRD2) small molecule agonists, cell-based qHTS assay (AID 1963594); also: nearly all actives have a fitted effect of over 35% in size
# Summary of the method: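 HEK293 cells stably expressing DRD2 were cultured 24 h at 37 C, then given Ro20-1724 (0.1 mM final) and compounds for 10 min at room temperature. NKH477 (200nM) was then added for 30 min. cAMP was read by HTRF.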
# [19] = cAMP Responsive Elements (CRE) small molecule antagonists, cell-based qHTS assay (AID 1963591; active = well fitted inhibition curve with a large enough effect in the signal ratio in the repeat runs, not every such curve was filed as active; the % refers to the signal ratio)
# Summary of the method: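 CRE-bla HEK293T cells were plated 18 h at 37 °C/5% CO2, pinned with compound in DMSO, then stimulated with NKH477 at 0.25 uM final for 3 h. LiveBLAzer B/G FRET substrate was added and plates incubated 2 h at room temperature.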
# [20] = target: KiSS-1 receptor (Homo sapiens) (UniProt Q969F8); test: Human kisspeptin (KISS1R) small molecule agonists, calcium flux assay in KISS1R-HEK293 cells (AID 1920064; active = well fitted curve in the direction sought with a large enough effect in the repeat runs; an effect the other way counts as inactive or inconclusive)
# Sequence of KiSS-1 receptor (Homo sapiens) (Q969F8 whole entry, looked up): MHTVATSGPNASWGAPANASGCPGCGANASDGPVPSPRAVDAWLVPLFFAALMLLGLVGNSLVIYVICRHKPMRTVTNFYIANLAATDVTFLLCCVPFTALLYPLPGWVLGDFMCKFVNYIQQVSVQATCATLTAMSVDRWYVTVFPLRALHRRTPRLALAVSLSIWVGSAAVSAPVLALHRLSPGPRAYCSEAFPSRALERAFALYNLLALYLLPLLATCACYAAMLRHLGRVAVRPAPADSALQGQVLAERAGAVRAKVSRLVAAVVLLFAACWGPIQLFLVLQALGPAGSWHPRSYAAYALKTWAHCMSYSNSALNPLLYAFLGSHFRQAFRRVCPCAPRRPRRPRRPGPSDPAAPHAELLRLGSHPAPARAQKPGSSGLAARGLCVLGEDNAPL
# Summary of the method: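 HEK293 cells stably expressing human KISS1R were plated 18 h at 37 °C, loaded with calcium dye for 1 h at 37 °C, then given compound by pin tool. Fluorescence (Ex/Em 480/540) was read kinetically for 3 min.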
Structure (SMILES),Potency [1],Potency [2],Potency [3],Potency [4],Potency [5],Potency [6],Potency [7],Potency [8],Potency [9],Potency [10],Potency [11],Potency [12],Potency [13],Potency [14],Potency [15],Potency [16],Potency [17],Potency [18],Potency [19],Potency [20]
COc1ccc(S(=O)(=O)N2C(=O)[C@@](c3ccccc3OC)(N3C[C@H](O)C[C@H]3C(=O)N(C)C)c3cc(Cl)ccc32)c(OC)c1,inactive,inactive,inactive,inactive,inactive,inactive,inactive,inactive,inactive,inactive,inactive,inactive,inactive,,,,,,,
CC(C)NCC(O)COc1ccc(CCOCC2CC2)cc1 (configuration not stated),inactive,inactive,inactive,inactive,inactive,inactive,inactive,,inactive,inactive,inactive,,inactive,inactive,inactive,,,,,
CCC(C)O (configuration not stated),inactive,inactive,inactive,,inactive,inactive,inactive,,inactive,inactive,,inactive,inactive,,,inactive,inactive,inactive,,
N#CCCOCCC#N,inactive,inactive,inactive,inactive,inactive,inactive,inactive,inactive,inactive,inactive,inactive,,inactive,inactive,inactive,inactive,,inactive,inactive,
C/C=C/C=N/NC(=O)c1ccncc1,inactive,inactive,,,inactive,inactive,inactive,inactive,,inactive,inactive,inactive,inactive,,,,,,,inactive
C=C(C)C(=O)OCCOc1ccccc1,inactive,inactive,,,inactive,inactive,inactive,,inactive,inactive,inactive,,inactive,,inactive,,,inactive,,inactive
Brc1c(NC2=NCCN2)ccc2nccnc12,inactive,inactive,inactive,inactive,inactive,inactive,inactive,,,,,,inactive,inactive,inactive,inactive,inactive,inactive,inactive,
CCC(CC)Nc1ccc(C)c(C)c1,inactive,inactive,,,,inactive,inactive,inactive,inactive,inactive,inactive,inactive,inactive,,inactive,,,inactive,inactive,inactive
c1ccc2occc2c1,inactive,inactive,inactive,inactive,,,,375 nM (active),inactive,inactive,,,inactive,,inactive,inactive,,,inactive,
COC(=O)/C=C(\C)CCC=C(C)C,inactive,inactive,inactive,,inactive,inactive,inactive,inactive,inactive,inactive,inactive,inactive,inactive,inactive,inactive,inactive,,inactive,inactive,
Nc1nc(Cl)cc(Cl)n1,inactive,inactive,,,inactive,inactive,,inactive,inactive,inactive,inactive,inactive,inactive,,,,,inactive,,inactive
